Experimental data as given in PubChem BioAssay AID709 (SRMLSC, 2007).
The campaign covered roughly 65,000 compounds. About 3,600 (5.5%) were called active. The sample as a whole holds a higher share of actives than the screen did. A number with no mark means an inactive call.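 Rule for the calls: active = at 10 µM, mean starting fluorescence two-fold or more over control wells; inactive = the rest.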

Experiment: intrinsic fluorescence of library compounds, ex339/em460 – biochemical, MLSMR library, data from DPM-DC assay, artefact control, profiling panel (AID 709);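 note: signal is the first read of a kinetic run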
Details: compound autofluorescence, ex339/em460 nm, NADH buffer; at 10 µM; active compounds read high; 1 = no-compound wells, NADH background
For `COc1ccc(OC)c2sc(NC(=O)C3COc4ccccc4O3)nc12` (stereo unspecified), the fluorescence fold increase was 1.19.
With `O=S(=O)(Nc1ccc2nc(-c3ccco3)[nH]c2c1)c1ccccc1` the fluorescence fold increase was 2.12 (active).
In the case of `CCc1ccc(Nc2ncc3c(n2)CC(c2ccco2)CC3=O)cc1` (stereo unspecified), the fluorescence fold increase is reported as 2.39 (active).
Compound `CCOC(=O)CSc1nnc(NC(=O)c2cccc(S(=O)(=O)N3CCCCC3)c2)s1` has a fluorescence fold increase of 1.
With `O=C(CN1C(=O)CCC1=O)Nc1ccc(S(=O)(=O)N2CCOCC2)cc1` the fluorescence fold increase was 1.15.
With `CN(C(=O)COc1ccccc1)c1nnc(-c2ccncc2)s1` the fluorescence fold increase was 5 (active).
For `Cc1cc(C)cc(N(CC(=O)Nc2c(C)n(C)n(-c3ccccc3)c2=O)S(C)(=O)=O)c1`, the fluorescence fold increase was 1.04.
With `O=C(Nc1ccccc1N1CCN(C(=O)c2ccccc2)CC1)c1ccc2c(c1)OCO2` the fluorescence fold increase was 1.1.
For `COc1ccc(-c2noc(-c3cccc(OC)c3OC)n2)cc1OC`, the fluorescence fold increase was 1.12.
`O=C(Nc1ccc2c(c1)nc1n2CCCCC1)c1cc(S(=O)(=O)N2CCOCC2)ccc1Cl` gave a fluorescence fold increase of 1.09.
In the case of `CN(C)CCCNC(=O)c1ccc2[nH]c3ccccc3c2c1`, the fluorescence fold increase is reported as 3.36 (active).
`Cc1nc2cc(-c3ccc(F)cc3)nn2c(N2CCOCC2)c1C` showed a fluorescence fold increase of 1.16.
Compound `COCCNC(=O)c1snc2ccc(Cl)cc12` has a fluorescence fold increase of 1.2.
With `CCOC(=O)N1CCN(C(=O)c2cc3c(-c4ccc(Cl)cc4)nn(C)c3s2)CC1` the fluorescence fold increase was 1.19.
Compound `O=C(Cc1ccccc1)n1nc(-c2ccccc2)nc1NCc1ccco1` has a fluorescence fold increase of 1.13.
`COc1ccc(CSc2nc(N3CCOCC3)c3c(c2C#N)CC(C)(C)OC3)cc1` showed a fluorescence fold increase of 1.08.
For `CCOc1ccc(C2C(C(=O)NC)=C(C)Nc3nc4ccccc4n32)cc1OC` (stereo unspecified), the fluorescence fold increase was 1.15.
Work on `CCOC(=O)c1cc2n(c1C)-c1ccccc1C2=O` yielded a fluorescence fold increase of 1.02.
Work on `CCOCCN(C=O)c1cccc(OC)c1` yielded a fluorescence fold increase of 1.15.
`CCc1cc(=O)oc2cc(OCC(=O)N3CCCc4ccccc43)ccc12` showed a fluorescence fold increase of 1.26.
`CCOc1ccc(CNC(=O)C2CCC(=O)N2C2CCCC2)cc1OC` (stereo unspecified) gave a fluorescence fold increase of 1.07.
For `Cc1ccsc1-c1nc(CSCC(=O)NCCN2CCCC2)c(C)o1`, the fluorescence fold increase was 2.22 (active).
Compound `COc1ccc(OCC(=O)N2CCOCC2)cc1` has a fluorescence fold increase of 1.05.
Compound `COc1ccc(OC)c(C(=O)c2coc3ccc(O)c(CN4CCOCC4)c23)c1` has a fluorescence fold increase of 1.03.
With `COc1ccc(CCn2c(-c3ccco3)nc3nc4ccccc4nc32)cc1OC` the fluorescence fold increase was 1.07.
In the case of `CC(C)OCCCNc1ncnc2c1[nH]c1ccc(F)cc12`, the fluorescence fold increase is reported as 3.76 (active).
Work on `CC(C)CCNc1nc(N2CCCC2)c2c(c1C#N)CCN(C)C2` yielded a fluorescence fold increase of 1.63.
With `COc1ccc2[nH]c(=O)c(CN(Cc3nnnn3CCc3ccccc3)CC3CCCO3)cc2c1` (stereo unspecified) the fluorescence fold increase was 2.03 (active).
For `COC(=O)C1=CN(C)C=C(C(=O)OC)C1c1ccc(Cl)cc1Cl`, the fluorescence fold increase was 2.14 (active).
`Cc1cc(C)n(-c2nc(SCC(=O)N3CCCC3)c3c4c(sc3n2)CCCC4)n1` gave a fluorescence fold increase of 1.3.
Work on `Fc1ccc(-c2ccc(-c3nn4c(-c5ccco5)nnc4s3)o2)cc1` yielded a fluorescence fold increase of 1.49.
In the case of `O=C(COc1ccc2oc3c(c2c1)CCCC3)Nc1ccccn1`, the fluorescence fold increase is reported as 1.06.
With `CC(=O)Nc1cccc(-c2cnc3ccccc3n2)c1` the fluorescence fold increase was 1.09.
In the case of `Cc1cccn2c(=O)c3cc(C(=O)N4COCC4(C)C)n(C)c3nc12`, the fluorescence fold increase is reported as 4.96 (active).
Work on `COc1ccc(C2C3=C(OC(C)=O)c4ccccc4C3=Nc3c2c(=O)n(C)c(=O)n3C)cc1` (stereo unspecified) yielded a fluorescence fold increase of 1.09.
For `O=C(CSc1nnnn1C1CCCC1)Nc1ccc2c(c1)OCCO2`, the fluorescence fold increase was 1.11.
In the case of `CC(C)(CNCC(O)c1ccccc1)N1CCOCC1` (stereo unspecified), the fluorescence fold increase is reported as 1.05.
`Cc1ccc(C(c2nnnn2CS(=O)(=O)c2ccc(C)cc2)N2CCC(C(N)=O)CC2)cc1` (stereo unspecified) showed a fluorescence fold increase of 1.03.
`O=C(c1cc(-c2cccs2)on1)N1CCCCC1` gave a fluorescence fold increase of 1.16.
Compound `CCOC(=O)c1c(C)oc2ccc(OCC(=O)N(CC)CC)cc12` has a fluorescence fold increase of 1.07.
In the case of `CCOC(=O)Cc1c(C)nc2c(C#N)c(C)nn2c1C`, the fluorescence fold increase is reported as 3.62 (active).
`CCOC(=O)c1ccc(NC(=O)CS(=O)(=O)c2cn(CC)c3ccccc23)cc1` showed a fluorescence fold increase of 1.08.
`O=C(CSc1nnc(-c2ccccn2)n1-c1ccccc1)Nc1ccc2c(c1)OCO2` gave a fluorescence fold increase of 1.08.
`CO/N=C(\C(=O)N[C@@H]1C(=O)N2C(C(=O)O)=C(COC(C)=O)CS[C@H]12)c1csc(N)n1` (stereo in doubt) gave a fluorescence fold increase of 1.08.
`COC(=O)Cc1csc(Nc2c(C)n(C)n(-c3ccccc3)c2=O)n1` showed a fluorescence fold increase of 1.09.
Compound `O=C(CS(=O)(=O)Cc1ccccc1)Nc1cccnc1` has a fluorescence fold increase of 1.1.
For `CCCc1[nH]nc2c1C(c1c(C)nn(-c3ccccc3)c1Cl)C(C#N)=C(N)O2` (stereo unspecified), the fluorescence fold increase was 1.09.
Compound `Cc1ccc(C(=O)Nc2ccc3c(c2)OCO3)cc1S(=O)(=O)N1CCCCC1` has a fluorescence fold increase of 1.08.
Compound `Cn1c2c(c(=O)n(C)c1=O)C(c1ccc(O)cc1)Nc1ccccc1O2` (stereo unspecified) has a fluorescence fold increase of 1.08.
For `COc1ccc2[nH]c(=O)c(CN(CC3CCCO3)C(=O)Nc3ccccc3)cc2c1` (stereo unspecified), the fluorescence fold increase was 2.91 (active).
`CCOC(=O)N1CCN(C(=O)c2ccc(S(=O)(=O)c3ccc(C)cc3)c(NC(C)=O)c2)CC1` gave a fluorescence fold increase of 1.2.
